The values that follow come from ChEMBL document CHEMBL2218924, “A broad activity screen in support of a chemogenomic map for kinase signalling research and drug discovery” (Biochem J, 2013).

The residual activity is the signal under treatment as a percentage of the control signal.

Test [1] addresses T1, Serine/threonine-protein kinase TBK1 (Homo sapiens) (UniProt Q9UHD2).
T1 sequence (whole entry): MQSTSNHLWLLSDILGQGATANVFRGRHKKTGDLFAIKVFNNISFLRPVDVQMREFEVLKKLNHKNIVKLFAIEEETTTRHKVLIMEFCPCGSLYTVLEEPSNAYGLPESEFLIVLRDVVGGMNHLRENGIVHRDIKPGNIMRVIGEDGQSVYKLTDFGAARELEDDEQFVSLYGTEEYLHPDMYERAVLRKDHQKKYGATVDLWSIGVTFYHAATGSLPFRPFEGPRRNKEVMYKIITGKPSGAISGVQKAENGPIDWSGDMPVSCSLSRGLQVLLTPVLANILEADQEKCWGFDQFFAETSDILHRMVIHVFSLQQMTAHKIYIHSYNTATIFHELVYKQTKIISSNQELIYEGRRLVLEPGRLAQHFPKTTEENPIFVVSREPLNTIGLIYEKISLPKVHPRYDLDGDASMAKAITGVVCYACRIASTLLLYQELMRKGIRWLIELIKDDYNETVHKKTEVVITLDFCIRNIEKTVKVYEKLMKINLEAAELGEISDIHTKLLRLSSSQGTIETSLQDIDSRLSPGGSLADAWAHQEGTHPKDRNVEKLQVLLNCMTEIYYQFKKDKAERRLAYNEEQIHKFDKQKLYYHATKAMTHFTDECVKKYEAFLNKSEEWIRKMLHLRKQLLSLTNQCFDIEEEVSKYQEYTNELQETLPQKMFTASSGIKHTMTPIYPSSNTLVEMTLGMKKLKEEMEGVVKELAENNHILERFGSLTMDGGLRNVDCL
Conditions: at 1 µM.

Test [2] concerns the target T1, Serine/threonine-protein kinase TBK1 (Homo sapiens). Conditions: at 10 µM.
In test [3] the target is T2, TGF-beta receptor type-1 (Homo sapiens) (UniProt P36897).
T2 sequence (whole entry): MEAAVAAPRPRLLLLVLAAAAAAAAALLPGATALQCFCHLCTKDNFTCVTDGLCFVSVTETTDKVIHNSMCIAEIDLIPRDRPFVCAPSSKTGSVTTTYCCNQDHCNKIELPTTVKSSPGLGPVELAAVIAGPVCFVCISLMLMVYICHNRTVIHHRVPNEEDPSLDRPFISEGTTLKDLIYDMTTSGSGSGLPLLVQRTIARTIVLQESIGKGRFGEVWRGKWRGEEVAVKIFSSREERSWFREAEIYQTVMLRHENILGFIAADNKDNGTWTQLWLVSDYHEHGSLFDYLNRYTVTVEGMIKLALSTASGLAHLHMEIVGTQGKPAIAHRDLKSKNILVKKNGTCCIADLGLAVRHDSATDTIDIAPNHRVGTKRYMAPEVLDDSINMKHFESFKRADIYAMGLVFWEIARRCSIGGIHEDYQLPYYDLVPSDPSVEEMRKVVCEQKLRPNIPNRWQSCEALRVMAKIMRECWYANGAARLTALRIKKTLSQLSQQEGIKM
Conditions: at 1 µM.

The target of test [4] is T2, TGF-beta receptor type-1 (Homo sapiens). Conditions: at 10 µM.
For test [5], the target named is Insulin-like growth factor 1 receptor (Homo sapiens) (UniProt P08069). Conditions: at 1 µM.
The target is the same in test [6]. Conditions: at 10 µM.
The target of test [7] is T3, Inhibitor of nuclear factor kappa-B kinase subunit alpha (Homo sapiens) (UniProt O15111).
T3 sequence (whole entry): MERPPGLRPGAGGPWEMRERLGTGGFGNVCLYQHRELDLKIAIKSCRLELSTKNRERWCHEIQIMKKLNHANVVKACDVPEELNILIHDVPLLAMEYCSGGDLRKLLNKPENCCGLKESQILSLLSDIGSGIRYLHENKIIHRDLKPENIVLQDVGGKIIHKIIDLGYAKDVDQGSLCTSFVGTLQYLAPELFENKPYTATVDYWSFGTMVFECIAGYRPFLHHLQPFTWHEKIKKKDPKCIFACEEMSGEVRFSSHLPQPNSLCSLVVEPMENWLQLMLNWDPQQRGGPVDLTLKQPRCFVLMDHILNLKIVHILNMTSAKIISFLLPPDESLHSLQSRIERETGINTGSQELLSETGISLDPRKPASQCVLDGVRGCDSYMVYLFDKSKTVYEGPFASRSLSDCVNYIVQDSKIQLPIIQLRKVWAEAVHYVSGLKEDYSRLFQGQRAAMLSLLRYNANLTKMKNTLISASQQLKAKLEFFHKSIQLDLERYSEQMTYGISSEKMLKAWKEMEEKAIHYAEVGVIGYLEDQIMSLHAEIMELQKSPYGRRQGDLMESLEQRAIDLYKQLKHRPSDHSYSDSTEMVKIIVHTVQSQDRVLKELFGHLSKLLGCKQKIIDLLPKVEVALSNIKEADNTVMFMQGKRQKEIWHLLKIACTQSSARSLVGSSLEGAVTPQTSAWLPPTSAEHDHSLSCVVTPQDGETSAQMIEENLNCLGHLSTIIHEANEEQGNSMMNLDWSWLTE
Conditions: at 1 µM.

Test [8] deals with T3, Inhibitor of nuclear factor kappa-B kinase subunit alpha (Homo sapiens). Conditions: at 10 µM.
Test [9] concerns the target T4, Inhibitor of nuclear factor kappa-B kinase subunit beta (Homo sapiens) (UniProt O14920).
T4 sequence (whole entry): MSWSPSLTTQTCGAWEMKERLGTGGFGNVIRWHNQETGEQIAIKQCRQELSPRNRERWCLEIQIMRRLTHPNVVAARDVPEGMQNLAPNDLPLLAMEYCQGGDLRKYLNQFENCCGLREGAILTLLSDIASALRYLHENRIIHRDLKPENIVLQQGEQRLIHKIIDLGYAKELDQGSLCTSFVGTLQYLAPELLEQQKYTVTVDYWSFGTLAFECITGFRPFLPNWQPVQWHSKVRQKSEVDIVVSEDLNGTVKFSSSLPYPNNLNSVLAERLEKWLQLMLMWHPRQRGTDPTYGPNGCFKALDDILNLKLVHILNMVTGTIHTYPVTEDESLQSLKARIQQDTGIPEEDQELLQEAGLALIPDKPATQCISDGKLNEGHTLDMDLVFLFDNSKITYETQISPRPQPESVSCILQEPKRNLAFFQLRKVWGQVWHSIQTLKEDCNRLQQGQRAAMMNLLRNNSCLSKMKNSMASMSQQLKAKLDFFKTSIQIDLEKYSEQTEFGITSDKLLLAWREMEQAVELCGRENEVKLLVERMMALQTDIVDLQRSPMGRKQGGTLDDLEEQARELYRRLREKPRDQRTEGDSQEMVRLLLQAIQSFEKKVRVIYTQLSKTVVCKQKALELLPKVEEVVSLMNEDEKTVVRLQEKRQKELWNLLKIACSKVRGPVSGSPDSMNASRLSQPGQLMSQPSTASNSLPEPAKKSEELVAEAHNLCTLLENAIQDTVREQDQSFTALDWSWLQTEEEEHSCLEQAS
Conditions: at 10 µM.

Test [10] deals with Insulin receptor (Homo sapiens) (UniProt P06213). Conditions: at 1 µM.
Chain of Insulin receptor (Homo sapiens) (P06213 28-758 limits assumed): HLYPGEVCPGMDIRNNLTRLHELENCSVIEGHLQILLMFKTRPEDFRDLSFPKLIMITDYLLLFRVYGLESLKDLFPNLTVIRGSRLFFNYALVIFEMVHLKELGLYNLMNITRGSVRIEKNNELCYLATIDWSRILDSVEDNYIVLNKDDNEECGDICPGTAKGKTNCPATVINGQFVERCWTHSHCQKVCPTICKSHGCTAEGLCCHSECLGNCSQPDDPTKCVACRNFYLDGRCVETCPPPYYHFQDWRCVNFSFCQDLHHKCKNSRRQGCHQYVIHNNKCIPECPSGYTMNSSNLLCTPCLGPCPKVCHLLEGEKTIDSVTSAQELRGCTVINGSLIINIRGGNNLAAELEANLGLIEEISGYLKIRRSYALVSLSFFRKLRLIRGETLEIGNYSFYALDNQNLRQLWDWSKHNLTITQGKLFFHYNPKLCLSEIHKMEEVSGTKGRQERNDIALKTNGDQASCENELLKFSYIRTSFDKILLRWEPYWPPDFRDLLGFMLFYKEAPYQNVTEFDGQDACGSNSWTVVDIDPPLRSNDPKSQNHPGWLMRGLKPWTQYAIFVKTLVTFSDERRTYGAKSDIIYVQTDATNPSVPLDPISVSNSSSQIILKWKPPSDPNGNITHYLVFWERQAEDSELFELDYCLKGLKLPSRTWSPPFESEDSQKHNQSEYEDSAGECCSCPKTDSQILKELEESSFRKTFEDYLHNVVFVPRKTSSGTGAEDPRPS
Chain of Insulin receptor (Homo sapiens) (P06213 763-1382 limits assumed): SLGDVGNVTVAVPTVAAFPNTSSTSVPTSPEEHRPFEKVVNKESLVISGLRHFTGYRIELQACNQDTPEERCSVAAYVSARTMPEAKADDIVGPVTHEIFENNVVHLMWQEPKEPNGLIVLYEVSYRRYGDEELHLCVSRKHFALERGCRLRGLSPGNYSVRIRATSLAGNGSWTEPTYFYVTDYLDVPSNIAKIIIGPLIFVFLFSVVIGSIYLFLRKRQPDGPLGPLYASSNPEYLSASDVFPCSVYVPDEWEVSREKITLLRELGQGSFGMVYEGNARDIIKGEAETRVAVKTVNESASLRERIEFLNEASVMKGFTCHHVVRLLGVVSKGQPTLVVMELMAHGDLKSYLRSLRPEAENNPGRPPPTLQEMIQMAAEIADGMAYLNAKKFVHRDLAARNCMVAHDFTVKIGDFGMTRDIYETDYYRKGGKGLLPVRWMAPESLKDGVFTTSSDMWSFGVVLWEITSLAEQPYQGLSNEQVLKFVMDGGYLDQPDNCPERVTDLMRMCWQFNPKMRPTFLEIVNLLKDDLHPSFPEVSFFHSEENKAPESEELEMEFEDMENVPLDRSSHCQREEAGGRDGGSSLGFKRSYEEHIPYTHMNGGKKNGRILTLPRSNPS

Chain of Insulin-like growth factor 1 receptor (Homo sapiens) (P08069 31-736 limits assumed): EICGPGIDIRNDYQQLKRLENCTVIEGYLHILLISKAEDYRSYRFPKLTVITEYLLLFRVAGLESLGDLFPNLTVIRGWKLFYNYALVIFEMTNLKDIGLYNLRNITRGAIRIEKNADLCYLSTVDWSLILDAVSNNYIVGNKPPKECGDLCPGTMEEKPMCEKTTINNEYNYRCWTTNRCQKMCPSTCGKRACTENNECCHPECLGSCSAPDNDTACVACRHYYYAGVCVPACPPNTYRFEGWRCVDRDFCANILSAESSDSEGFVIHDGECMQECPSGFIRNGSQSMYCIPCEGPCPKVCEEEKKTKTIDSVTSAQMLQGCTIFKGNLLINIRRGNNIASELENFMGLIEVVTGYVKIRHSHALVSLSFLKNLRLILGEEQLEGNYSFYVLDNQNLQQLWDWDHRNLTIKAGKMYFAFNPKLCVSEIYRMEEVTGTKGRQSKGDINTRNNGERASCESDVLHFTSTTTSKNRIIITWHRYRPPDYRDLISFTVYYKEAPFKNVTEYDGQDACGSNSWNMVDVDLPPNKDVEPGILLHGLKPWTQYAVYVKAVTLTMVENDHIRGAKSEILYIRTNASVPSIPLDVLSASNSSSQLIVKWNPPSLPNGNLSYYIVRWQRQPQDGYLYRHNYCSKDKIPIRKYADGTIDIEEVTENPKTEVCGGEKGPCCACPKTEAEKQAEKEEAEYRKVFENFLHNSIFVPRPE
Chain of Insulin-like growth factor 1 receptor (Homo sapiens) (P08069 741-1367 limits assumed): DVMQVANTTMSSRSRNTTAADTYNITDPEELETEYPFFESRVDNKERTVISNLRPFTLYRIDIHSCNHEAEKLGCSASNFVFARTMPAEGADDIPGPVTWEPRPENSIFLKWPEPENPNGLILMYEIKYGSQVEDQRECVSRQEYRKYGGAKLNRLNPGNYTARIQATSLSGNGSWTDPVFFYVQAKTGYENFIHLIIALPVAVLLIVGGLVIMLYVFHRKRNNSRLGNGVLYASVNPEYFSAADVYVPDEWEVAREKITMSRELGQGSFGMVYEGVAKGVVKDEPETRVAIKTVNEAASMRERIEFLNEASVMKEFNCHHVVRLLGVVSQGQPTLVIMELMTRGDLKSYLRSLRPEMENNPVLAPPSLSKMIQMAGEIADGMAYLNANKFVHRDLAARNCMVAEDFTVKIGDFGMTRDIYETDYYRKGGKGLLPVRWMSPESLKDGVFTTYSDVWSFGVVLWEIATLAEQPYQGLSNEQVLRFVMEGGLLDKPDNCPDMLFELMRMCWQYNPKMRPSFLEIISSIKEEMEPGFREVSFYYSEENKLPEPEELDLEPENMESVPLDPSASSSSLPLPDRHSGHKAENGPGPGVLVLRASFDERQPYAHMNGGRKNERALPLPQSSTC

As for `O=C(CCCc1ccc(-c2ccccc2F)cc1)Nc1ccc(O)cc1`, the residual activity in test [1] was 90%; in [2], 73%; in test [3] it was 108%; in [4] it was 112%; in [5] it was 100%; in test [6] it was 92%. Further, the residual activity came to 101% in [7], 129% in test [8], 101% in [9] and 112% in test [10].
